Inconclusive results are not listed. Activity calls are given as the source filed them. Unless noted, calls follow the shape of the dose curve; as a rule, active = well fitted curve in the direction sought with a large enough effect; inconclusive = small, poorly fitted or top-dose-only effect, or another doubt; inactive = no such curve, though single readings can be large; an effect the other way counts as inactive or inconclusive.
Experiments:
[1] = biological target: Lysosomal acid glucosylceramidase (Homo sapiens) (UniProt P04062); test: Glucocerebrosidase-p2 (AID 348; in the data active = potency below about 10 µM; also: potency is read from the fitted curve at half-maximal effect); conditions: purified GBA, blue fluorogenic substrate, 40 min
Chain of Lysosomal acid glucosylceramidase (Homo sapiens) (P04062 whole entry, looked up): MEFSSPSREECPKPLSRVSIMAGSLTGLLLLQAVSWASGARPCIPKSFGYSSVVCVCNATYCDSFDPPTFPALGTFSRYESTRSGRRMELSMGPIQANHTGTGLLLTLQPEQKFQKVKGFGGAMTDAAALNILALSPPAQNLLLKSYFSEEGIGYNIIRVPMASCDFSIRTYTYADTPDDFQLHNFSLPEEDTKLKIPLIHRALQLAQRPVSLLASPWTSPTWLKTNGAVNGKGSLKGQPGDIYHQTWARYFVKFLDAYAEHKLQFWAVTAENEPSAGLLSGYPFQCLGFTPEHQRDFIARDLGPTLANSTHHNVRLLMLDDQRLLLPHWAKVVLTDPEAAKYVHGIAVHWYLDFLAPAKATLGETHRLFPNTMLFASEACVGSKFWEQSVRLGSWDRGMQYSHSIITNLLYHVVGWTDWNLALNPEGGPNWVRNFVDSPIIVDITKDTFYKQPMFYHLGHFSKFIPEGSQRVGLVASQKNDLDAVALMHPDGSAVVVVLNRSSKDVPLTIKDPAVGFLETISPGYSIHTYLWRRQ
Summary of the method: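 Compounds titrated from 0.6 nM upwards against 0.2 nM enzyme in pH 5.9 citric acid/KH2PO4, taurocholate, tween-20; blue fluorogenic substrate 80 uM, 40 min room temperature, stopped and read Ex 365/Em 440 for AC50.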

[2] = AP1 Signaling Pathway (AID 357; active = well fitted curve in either direction with a large enough effect, not every such curve was filed as active;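 also: ME-180 reporter cells stimulated with EGF at its EC50 level; % is scaled to controls: 0 for no effect and ±100 for the full control effect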); conditions: ME-180 AP-1-bla reporter, EGF-induced, beta-lactamase ratio, 5 h; at 7.69 µM (top of the series) unless noted
Summary of the method: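 A ratiometric CCF4 readout (405 nm excitation; 460 and 530 nm emission) quantified AP-1-driven beta-lactamase in ME-180 cells after 5 h with compound and EC50 EGF; AC50 values were derived for activators and inhibitors.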

[3] = biological target: Cytochrome P450 1A2 (Homo sapiens) (UniProt P05177); test: p450-cyp1a2 (AID 410; calls by dose curve; also: potency is read from the fitted curve at half-maximal effect); conditions: recombinant CYP1A2, luciferin-ME demethylation, luminescence; series mostly up to 57 µM
Chain of Cytochrome P450 1A2 (Homo sapiens) (P05177 whole entry, looked up): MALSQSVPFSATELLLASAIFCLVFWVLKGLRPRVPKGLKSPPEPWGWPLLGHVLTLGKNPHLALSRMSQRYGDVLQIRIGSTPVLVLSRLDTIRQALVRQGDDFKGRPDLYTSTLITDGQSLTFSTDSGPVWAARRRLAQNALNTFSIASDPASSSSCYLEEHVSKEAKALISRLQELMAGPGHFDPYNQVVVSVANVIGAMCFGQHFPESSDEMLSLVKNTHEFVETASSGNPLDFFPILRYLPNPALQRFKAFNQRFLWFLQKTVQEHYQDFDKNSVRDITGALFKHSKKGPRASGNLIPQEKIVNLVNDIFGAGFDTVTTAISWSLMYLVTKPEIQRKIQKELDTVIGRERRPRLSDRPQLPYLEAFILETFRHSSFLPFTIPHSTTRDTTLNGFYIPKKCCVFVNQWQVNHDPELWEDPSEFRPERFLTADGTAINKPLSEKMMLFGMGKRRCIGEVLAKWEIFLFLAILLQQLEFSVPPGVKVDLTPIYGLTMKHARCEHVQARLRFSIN
Summary of the method: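 Human CYP1A2 (20nM) demethylated Luciferin-ME at its Km (100uM) in 100mM KPO4. After 10 min compound preincubation, NADPH regeneration ran the reaction 60 min at room temperature. Luciferin was read by luminescence, normalized to 57 uM furafylline.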

[4] = NFAT Signaling Pathway (AID 444; active = well fitted curve in either direction with a large enough effect, not every such curve was filed as active;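 also: carbachol stimulus at about its EC50 of 1 µM final; % is scaled to controls: 0 for no effect and ±100 for the full control effect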); conditions: Jurkat NFAT-bla M1, carbachol, beta-lactamase ratio, 5 h; at 7.69 µM (top of the series) unless noted
Summary of the method: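 Jurkat cells carrying an NFAT-driven β-lactamase reporter and co-transfected muscarinic M1 receptor were treated with compound plus carbachol (1 uM final, an EC50 level) for 5 h at 37 °C. CCF4 loading followed for 1 h at RT; 460/530 nm ratio gave %activity.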

[5] = biological target: Glucocorticoid receptor (Homo sapiens) (UniProt P04150); test: GR-GFP Redistribution (AID 450;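 active = compounds whose dose series gives a full or clear partial fitted curve of increased nuclear translocation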; also: potency is read from the fitted curve at half-maximal effect); conditions: U2OS GR-GFP nuclear translocation, laser cytometry, 2 h
Chain of Glucocorticoid receptor (Homo sapiens) (P04150 whole entry, looked up, the tested form may be a part): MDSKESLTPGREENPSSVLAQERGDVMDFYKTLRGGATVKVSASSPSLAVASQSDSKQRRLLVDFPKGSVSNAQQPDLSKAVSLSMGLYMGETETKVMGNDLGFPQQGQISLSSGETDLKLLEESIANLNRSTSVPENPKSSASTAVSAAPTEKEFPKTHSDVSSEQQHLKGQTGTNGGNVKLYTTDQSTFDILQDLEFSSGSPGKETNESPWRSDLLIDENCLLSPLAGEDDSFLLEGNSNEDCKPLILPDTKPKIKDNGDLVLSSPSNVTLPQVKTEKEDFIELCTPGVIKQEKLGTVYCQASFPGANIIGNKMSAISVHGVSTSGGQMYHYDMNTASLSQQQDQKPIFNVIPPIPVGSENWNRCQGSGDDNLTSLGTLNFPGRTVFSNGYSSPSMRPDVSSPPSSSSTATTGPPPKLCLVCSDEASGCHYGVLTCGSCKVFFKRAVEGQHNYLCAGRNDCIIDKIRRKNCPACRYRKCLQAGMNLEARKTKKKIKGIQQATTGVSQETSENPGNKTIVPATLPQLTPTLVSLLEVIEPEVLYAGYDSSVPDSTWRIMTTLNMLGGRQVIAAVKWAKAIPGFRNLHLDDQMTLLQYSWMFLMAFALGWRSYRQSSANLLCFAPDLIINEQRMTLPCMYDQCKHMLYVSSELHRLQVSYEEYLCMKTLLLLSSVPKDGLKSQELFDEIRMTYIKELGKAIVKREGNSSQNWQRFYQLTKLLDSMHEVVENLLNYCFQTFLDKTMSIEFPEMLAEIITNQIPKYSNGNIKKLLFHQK

[6] = biological target: Glucocorticoid receptor (Homo sapiens) (UniProt P04150); test: GR-EFC Redistribution (AID 451; calls by dose curve; also: potency is read from the fitted curve at half-maximal effect); conditions: CHO-K1 GR-EFC translocation, beta-gal luminescence, 2 h
Summary of the method: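 CHO-K1 cells stably expressing nuclear-localized β-gal enzyme acceptor and GR fused C-terminally to the enzyme donor fragment; ligand-driven nuclear translocation restores β-gal by complementation. Compounds titrated up to 46 uM final, 2 h at 37 °C; luminescence read.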

[7] = biological target: Cytochrome P450 3A4 (Homo sapiens) (UniProt P08684); test: qHTS Assay for Activators of Cytochrome P450 3A4 (AID 885); conditions: recombinant CYP3A4, Luciferin-PPXE luminescence, 60 min; series mostly up to 57.1 µM; also: nearly all actives have a fitted effect of over 65% in size
Chain of Cytochrome P450 3A4 (Homo sapiens) (P08684 whole entry, looked up): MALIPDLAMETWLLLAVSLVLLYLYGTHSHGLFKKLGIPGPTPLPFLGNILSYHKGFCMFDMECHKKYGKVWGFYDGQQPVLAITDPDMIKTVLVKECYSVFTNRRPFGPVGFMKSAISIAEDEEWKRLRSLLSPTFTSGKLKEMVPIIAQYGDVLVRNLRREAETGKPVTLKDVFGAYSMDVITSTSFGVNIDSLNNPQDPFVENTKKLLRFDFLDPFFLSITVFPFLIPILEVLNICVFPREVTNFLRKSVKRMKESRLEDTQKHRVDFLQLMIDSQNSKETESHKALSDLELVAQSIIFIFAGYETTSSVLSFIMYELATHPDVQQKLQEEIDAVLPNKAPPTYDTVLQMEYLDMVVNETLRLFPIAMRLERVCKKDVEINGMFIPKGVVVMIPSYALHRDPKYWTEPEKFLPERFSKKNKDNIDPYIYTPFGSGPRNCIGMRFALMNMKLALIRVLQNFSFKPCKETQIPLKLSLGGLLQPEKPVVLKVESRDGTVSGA
Summary of the method: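 Quantitative HTS format: compounds preincubated with 20nM human CYP3A4 and Luciferin-PPXE substrate at KM, reaction started by NADPH regeneration, stopped after 60 min, luciferase luminescence read 20 min later.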

[8] = qHTS Assay for Lipid Storage Modulators (AID 1519; calls by dose curve); conditions: Drosophila S3 cells, BODIPY lipid droplet/cell ratio, laser cytometry, cells loaded with oleic acid; for activity change, negative = inhibition: at 57.5 µM (top of the series)
Summary of the method: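 Cells seeded at 5,000 per well were treated with compounds over a concentration series and loaded with oleic acid (400 uM, as added). Lipid droplet fluorescence (488 nm excitation, 500-530 nm channel) was read by laser-scanning cytometry and normalized to 20 uM Triacsin C.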

[9] = biological target: Dual specificity protein kinase CLK4 (Homo sapiens) (UniProt Q9HAZ1); test: qHTS Assay for Inhibitors of CDC-like Kinase 4 (Kinase-Glo Assay) (AID 1770); conditions: recombinant Clk4, Kinase-Glo ATP depletion luminescence; series mostly up to 66.7 µM; also: nearly all actives have a fitted effect of over 65% in size; also: potency is read from the fitted curve at half-maximal effect
Chain of Dual specificity protein kinase CLK4 (Homo sapiens) (Q9HAZ1 whole entry, looked up): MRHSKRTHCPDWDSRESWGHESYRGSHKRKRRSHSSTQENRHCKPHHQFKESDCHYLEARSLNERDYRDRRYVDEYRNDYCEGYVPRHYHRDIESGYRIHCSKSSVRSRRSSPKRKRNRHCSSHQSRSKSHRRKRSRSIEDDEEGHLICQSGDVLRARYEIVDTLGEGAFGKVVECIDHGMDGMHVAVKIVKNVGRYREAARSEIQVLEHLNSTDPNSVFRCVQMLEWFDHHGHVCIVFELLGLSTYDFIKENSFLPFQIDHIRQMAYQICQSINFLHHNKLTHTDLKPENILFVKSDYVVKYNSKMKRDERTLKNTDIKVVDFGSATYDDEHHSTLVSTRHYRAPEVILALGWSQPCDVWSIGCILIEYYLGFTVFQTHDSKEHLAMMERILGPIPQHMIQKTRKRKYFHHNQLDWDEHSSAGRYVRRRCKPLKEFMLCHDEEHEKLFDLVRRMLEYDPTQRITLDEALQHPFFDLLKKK
Summary of the method: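 Inhibition was judged from remaining ATP, measured by Ultra-Glo luciferase bioluminescence after Clk4 (25 nM) had acted on RS peptide at 1 uM ATP for 4.5 hours, room temperature.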

[10] = biological target: Dual specificity protein kinase CLK4 (Homo sapiens) (UniProt Q9HAZ1); test: qHTS Assay for Inhibitors of CDC-like Kinase 4 (ADP-FP Assay) (AID 1795); conditions: Transcreener ADP fluorescence polarization; series mostly up to 50 µM;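 also: recombinant human CLK4 phosphorylating RS repeat peptide at 1 µM ATP; % is scaled to controls: 0 for no effect and ±100 for the full control effect; nearly all actives have a fitted effect of over 60% in size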
Summary of the method: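 Inhibition of ADP formation by 6.25 nM Clk4 is measured using 1 uM ATP and 100 uM RS repeat peptide over one hour. Produced ADP displaces a fluorescent tracer from antibody, lowering polarization.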

[11] = Primary qHTS for small molecule stabilizers of the endoplasmic reticulum resident proteome: Secreted ER Calcium Modulated Protein (SERCaMP) assay (AID 1508630); conditions: SH-SY5Y GLuc-SERCaMP (Gaussia luciferase released on ER calcium loss) secretion, thapsigargin, luminescence; series mostly up to 38.4 µM; also: % is scaled to controls: 0 for no effect and ±100 for the full control effect
Summary of the method: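 GLuc-SERCaMP-expressing SH-SY5Y cells, pretreated 16 h with compound, are challenged with thapsigargin to empty ER calcium stores; after 4 h, coelenterazine is added directly to the medium and luminescence is imaged.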

[12] = biological target: Mitogen-activated protein kinase 10 (Mus musculus) (UniProt Q61831); test: JNK3 AlphaScreen Assay (AID 530; active = well fitted curve in either direction with a large enough effect, not every such curve was filed as active;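 also: kinase came from lysate of stimulated human HepG2 cells; signal reports phosphorylation of biotinylated GST-cJun 1-79 at Ser73 with 10 µM ATP; % is scaled to controls: 0 for no effect and ±100 for the full control effect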); conditions: JNK3 lysate, c-Jun phosphorylation; series mostly up to 57.1 µM
Summary of the method: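 JNK3 came from HepG2 lysates pre-activated with IL-1beta and TNF-alpha and phosphorylated biotinylated GST-cJun (1-79) at 10 uM ATP, pH 7.6, room temperature. Compounds were titrated. AlphaScreen signal used anti-phospho-cJun (Ser73) antibody.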

[13] = biological target: Cytochrome P450 2C19 (Homo sapiens) (UniProt P33261); test: qHTS Assay for Inhibitors and Substrates of Cytochrome P450 2C19 (AID 899); conditions: recombinant CYP2C19, luciferin-H EGE luminescence; series mostly up to 57.1 µM; also: potency is read from the fitted curve at half-maximal effect; nearly all actives have a fitted effect of over 60% in size
Chain of Cytochrome P450 2C19 (Homo sapiens) (P33261 whole entry, looked up): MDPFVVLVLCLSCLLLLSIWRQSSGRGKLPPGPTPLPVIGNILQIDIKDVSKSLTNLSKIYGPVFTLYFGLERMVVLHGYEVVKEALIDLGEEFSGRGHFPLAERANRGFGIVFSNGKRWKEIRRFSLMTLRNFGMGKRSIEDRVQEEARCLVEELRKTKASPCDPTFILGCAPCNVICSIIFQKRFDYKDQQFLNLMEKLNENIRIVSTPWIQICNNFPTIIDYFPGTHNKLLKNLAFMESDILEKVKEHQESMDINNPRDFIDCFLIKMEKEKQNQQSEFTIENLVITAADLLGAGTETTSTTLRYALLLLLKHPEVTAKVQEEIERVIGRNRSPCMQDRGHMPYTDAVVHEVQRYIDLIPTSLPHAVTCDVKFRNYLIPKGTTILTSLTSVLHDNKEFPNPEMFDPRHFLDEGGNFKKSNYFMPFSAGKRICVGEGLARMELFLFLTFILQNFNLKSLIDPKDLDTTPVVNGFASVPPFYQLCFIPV
Summary of the method: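 Human CYP2C19 (5nM) with Luciferin-H EGE at 10uM (its KM) in 50mM KPO4 was preincubated with compound for 10 min at 37C. NADPH regeneration started a 60 min 37C reaction. Luciferin was read by luminescence, normalized to 57uM ketoconazole.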

[14] = biological target: Ubiquitin carboxyl-terminal hydrolase 1 (Homo sapiens) (UniProt O94782); test: Inhibitors of USP1/UAF1: Pilot qHTS (AID 504865); conditions: purified USP1/UAF1, Ub-rhodamine cleavage fluorescence; series mostly up to 54.9 µM; also: nearly all actives have a fitted effect of over 35% in size; also: potency is read from the fitted curve at half-maximal effect
Chain of Ubiquitin carboxyl-terminal hydrolase 1 (Homo sapiens) (O94782 whole entry, looked up): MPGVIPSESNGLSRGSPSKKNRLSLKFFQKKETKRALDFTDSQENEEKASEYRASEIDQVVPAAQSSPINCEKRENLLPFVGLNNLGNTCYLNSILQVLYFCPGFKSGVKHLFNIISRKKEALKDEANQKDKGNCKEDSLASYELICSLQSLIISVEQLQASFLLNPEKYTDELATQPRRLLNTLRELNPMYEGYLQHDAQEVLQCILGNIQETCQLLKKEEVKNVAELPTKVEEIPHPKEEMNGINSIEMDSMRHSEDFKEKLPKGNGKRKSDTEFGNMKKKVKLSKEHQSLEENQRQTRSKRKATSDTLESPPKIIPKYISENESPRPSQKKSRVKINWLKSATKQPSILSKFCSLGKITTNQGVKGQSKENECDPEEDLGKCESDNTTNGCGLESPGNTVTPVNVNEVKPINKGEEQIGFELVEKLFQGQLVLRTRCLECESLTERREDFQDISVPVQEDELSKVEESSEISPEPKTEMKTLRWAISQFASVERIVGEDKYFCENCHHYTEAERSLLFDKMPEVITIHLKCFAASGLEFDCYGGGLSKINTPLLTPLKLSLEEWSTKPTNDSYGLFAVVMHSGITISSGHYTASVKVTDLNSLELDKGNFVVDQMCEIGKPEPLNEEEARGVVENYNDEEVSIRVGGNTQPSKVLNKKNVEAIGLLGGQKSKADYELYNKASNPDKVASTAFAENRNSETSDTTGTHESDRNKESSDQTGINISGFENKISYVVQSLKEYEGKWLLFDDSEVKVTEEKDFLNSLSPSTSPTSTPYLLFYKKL
Summary of the method: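 Kinetic fluorescence assay: 1nM USP1/UAF1, 15 min compound preincubation, then 150nM Ub-Rho; 480/540 nm.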

[15] = Stat Signaling Pathway (AID 446; active = well fitted curve in either direction with a large enough effect, not every such curve was filed as active); conditions: ME-180 (cervical carcinoma) SIE beta-lactamase reporter, IL-6 stimulated, 5 h; at 7.69 µM (top of the series) unless noted
Summary of the method: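 IL-6/STAT signaling read in ME-180 cells via an SIE beta-lactamase reporter. Stimulus was 40 pM IL-6 (its AC50) for 5 hrs, so both activation and inhibition register.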

[16] = biological target: 3',5'-cyclic-AMP phosphodiesterase 4B (Homo sapiens) (UniProt Q07343); test: qHTS Assay for Inhibitors of PDE-IV (AID 607; active = well fitted activation curve with a large enough effect in the main read-out, with a control signal flat, not every such curve was filed as active; also: % of control where 0% means no effect); conditions: HEK293 ACTOne CNG channel cells, membrane potential fluorescence; series mostly up to 22.9 µM
Chain of 3',5'-cyclic-AMP phosphodiesterase 4B (Homo sapiens) (Q07343 whole entry, looked up): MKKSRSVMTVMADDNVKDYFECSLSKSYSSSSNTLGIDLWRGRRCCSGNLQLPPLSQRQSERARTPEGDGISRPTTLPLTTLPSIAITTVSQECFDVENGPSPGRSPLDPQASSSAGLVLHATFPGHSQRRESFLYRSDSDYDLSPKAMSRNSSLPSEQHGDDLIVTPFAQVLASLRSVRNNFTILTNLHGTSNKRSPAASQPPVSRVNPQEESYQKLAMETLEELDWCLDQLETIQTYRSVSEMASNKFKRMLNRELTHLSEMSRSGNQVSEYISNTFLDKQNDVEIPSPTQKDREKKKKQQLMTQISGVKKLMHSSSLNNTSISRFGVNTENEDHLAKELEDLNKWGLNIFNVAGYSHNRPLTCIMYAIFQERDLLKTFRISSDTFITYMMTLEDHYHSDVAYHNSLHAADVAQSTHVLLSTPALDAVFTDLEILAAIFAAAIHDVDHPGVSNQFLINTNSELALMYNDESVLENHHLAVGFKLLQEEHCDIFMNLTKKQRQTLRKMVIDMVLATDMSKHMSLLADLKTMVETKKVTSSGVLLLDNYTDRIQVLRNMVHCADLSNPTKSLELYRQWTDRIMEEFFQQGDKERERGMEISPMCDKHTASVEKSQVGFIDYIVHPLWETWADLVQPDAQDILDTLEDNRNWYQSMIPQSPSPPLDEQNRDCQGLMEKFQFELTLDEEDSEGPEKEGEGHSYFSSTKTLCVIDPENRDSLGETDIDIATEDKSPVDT
Summary of the method: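 Live HEK293 cells with a modified cyclic nucleotide-gated (CNG) channel report intracellular cAMP via membrane-potential dye fluorescence (ex 535/em 590 nm). Endogenous PDE-IV was targeted. Compounds were tested at up to 22.9 uM final; RO 20-1724 100 uM served as control.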

[17] = biological target: Dual specificity protein kinase CLK4 (Homo sapiens) (UniProt Q9HAZ1); test: qHTS Assay for Inhibitors of CDC-like Kinase 4 (ADP-Glo Assay) (AID 1771); conditions: recombinant CLK4, ADP-Glo luminescence; series mostly up to 80 µM; also: potency is read from the fitted curve at half-maximal effect; nearly all actives have a fitted effect of over 70% in size
Summary of the method: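 Clk4 (25 nM) was incubated 1 hr at room temperature with 100 uM RS repeat peptide and 1 uM ATP in buffer with 2 mM MgCl2, 0.5 mM EGTA, 2.5 mM DTT. ADP formed was quantified by ADP-Glo luminescence.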

[18] = biological target: Cytochrome P450 3A4 (Homo sapiens) (UniProt P08684); test: qHTS Assay for Inhibitors and Substrates of Cytochrome P450 3A4 (AID 884); conditions: recombinant CYP3A4, Luciferin-PPXE luminescence; series mostly up to 57.1 µM; also: potency is read from the fitted curve at half-maximal effect; nearly all actives have a fitted effect of over 50% in size
Summary of the method: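 20 nM human CYP3A4 with 25 uM Luciferin-PPXE (at KM) in 200 mM KPO4, preincubated 10 min with compound; NADPH regeneration started a 60 min RT reaction. Luciferin detected by luminescence, normalized to 57 uM ketoconazole as full inhibition.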

[19] = measured here: cell count channel max response
[20] = measured here: lipid channel max response

Row | SMILES | Potency [1] | activity change, negative = inhibition [2] | Potency [3] | activity change, negative = inhibition [4] | Potency [5] | Potency [6] | Potency [7] | activity change, negative = inhibition [8] | max response [8, 19] [%] | max response [8, 20] [%] | Potency [9] | Potency [10] | Potency [11] | outcome [12] | Potency [13] | Potency [14] | activity, negative = inhibition [15] | Potency [16] | Potency [17] | Potency [18]
1 | O=c1c(-c2cccs2)nc2cnc(N3CCOCC3)nc2n1-c1ccccc1 | > 11.4 µM (inactive) | 25.6% (inactive) | 5.01 µM (active) | 2.23% (inactive) | > 9.22 µM (inactive) | > 46 µM (inactive) | inactive | -15.1% (inactive) | 13.7 | -6.13 | inactive | inactive | inactive | – | – | – | – | – | – | –
2 | Cc1ccccc1-c1cc(NCc2ccccc2)ncn1 | > 11.4 µM (inactive) | 19.4% (inactive) | 3.98 µM (active) | -13.3% (inactive) | > 46 µM (inactive) | > 46 µM (inactive) | – | 4.42% (inactive) | 24.9 | 28.2 | inactive | inactive | inactive | inactive | 3.16 µM (active) | 20 µM (active) | – | – | – | –
3 | Cc1noc(C)c1-c1nccc(N2CCOCC2)n1 | > 11.4 µM (inactive) | 19% (inactive) | 0.631 µM (active) | 4.77% (inactive) | – | > 46 µM (inactive) | – | 6.74% (inactive) | 6.28 | 17 | 14.1 µM (active) | – | inactive | inactive | – | inactive | 14.5% (inactive) | inactive | 14.1 µM (active) | –
4 | COCCNc1nc(-c2ccccc2Cl)nc2ccccc12 | 11 µM (inactive) | -0.0888% (inactive) | 0.126 µM (active) | 7.18% (inactive) | > 46 µM (inactive) | > 46 µM (inactive) | inactive | 3.23% (inactive) | 2.91 | 4.03 | 15.8 µM (active) | – | inactive | inactive | – | inactive | -3.65% (inactive) | – | 8.91 µM (active) | –
5 | CNc1ncnc2ccc(-c3ccccc3CN(C)C)cc12 | > 11.4 µM (inactive) | -22.5% (inactive) | 3.16 µM (active) | -2.46% (inactive) | > 46 µM (inactive) | > 46 µM (inactive) | inactive | 4.45% (inactive) | 6.85 | 10.7 | 25.1 µM (active) | – | inactive | inactive | – | inactive | -1.81% (inactive) | inactive | 12.6 µM (active) | 7.94 µM (active)
6 | COc1ccc(-n2c(=O)cnc3cnc(OC)nc32)cc1 | > 11.4 µM (inactive) | -6% (inactive) | – | -7.79% (inactive) | – | > 46 µM (inactive) | – | 4.86% (inactive) | 24.2 | 29.5 | 15.8 µM (active) | – | inactive | inactive | – | inactive | – | inactive | 14.1 µM (active) | –
